Assay results taken from the supplement of paper PMC3334620.
Over roughly 33,000 sequences, “E-score (-0.5 to 0.5)” has its median near -0.0059; the highest 2% begin near 0.26. What follows is part of a selection rich in the highest values, with near analogues and random picks from the rest.

These sequences were tested against T1, Cin5 (UniProt P40917) (assay: PBM E-score (8-mer binding enrichment) (E-score (-0.5 to 0.5)); higher = stronger / more preferred TF binding). Conditions: protein concentration: 100 nM; construct: GST-full length.
T1 sequence: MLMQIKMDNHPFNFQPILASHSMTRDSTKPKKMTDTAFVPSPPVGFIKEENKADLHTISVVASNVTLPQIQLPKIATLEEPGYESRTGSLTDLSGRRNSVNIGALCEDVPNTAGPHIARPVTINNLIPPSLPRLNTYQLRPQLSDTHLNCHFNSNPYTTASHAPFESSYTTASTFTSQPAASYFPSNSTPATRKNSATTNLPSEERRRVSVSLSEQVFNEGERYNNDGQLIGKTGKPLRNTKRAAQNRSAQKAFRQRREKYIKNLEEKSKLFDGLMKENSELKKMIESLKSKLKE
Summary of the method: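 Each ungapped eight-base word and its reverse complement, pooled, received an E-score from the Universal PBM Analysis Suite. Underlying scans, normalised with masliner, recorded fluorescent anti-GST bound to GST-tagged yeast transcription factors. These were applied at about 100-200 nM to universal all-10-mer Agilent arrays double-stranded by primer extension.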

Row | Sequence | PBM E-score
1 | CTTAATAA | 0.267
2 | TGCTTAAA | 0.102
3 | AGCGTAAT | 0.13
4 | GAATTATA | 0.101
5 | CCCTGCAA | -0.132
6 | CAGACGAA | 0.286
7 | CCCTGTTC | -0.265
8 | AGGAATAG | 0.0234
9 | GTCGCGAC | 0.317
10 | CATAAATG | -0.125
11 | TCATTACA | 0.164
12 | ATTATGCC | 0.15
13 | ATTGTTTC | 0.275
14 | CCGAATGA | -0.0132
15 | GCCGCGAA | -0.133
16 | AATGGTAA | 0.233
17 | TCCGCTAA | -0.0291
18 | ATTATTAC | 0.305
19 | ACGTAACG | 0.214
20 | GGATATGA | 0.0996
21 | CATTTTAG | 0.137
22 | CGTTTCCA | 0.0865
23 | GTAATCCA | 0.281
24 | ATTTTATA | 0.272
25 | AACAGACT | 0.138

Row | Sequence | PBM E-score
26 | GAACTCCA | 0.0209
27 | ACGCTTAG | 0.0472
28 | GCTCAAAA | -0.00649
29 | GCAGTACC | -0.0675
30 | GTAGAATA | 0.194
31 | AAGCTTGC | -0.0817
32 | ATCAGCAA | 0.0322
33 | ATTCGTAA | 0.304
34 | CGGGCCTC | 0.0182
35 | GGCCTGGA | -0.317
36 | GAGACGAA | 0.0297
37 | CAGAGTAA | -0.0253
38 | GAACAATA | 0.229
39 | GCGTCAGC | -0.102
40 | CAGTATAA | 0.284
41 | GACGCTTA | -0.059
42 | ATTATTCC | 0.273
43 | TAGTATCA | 0.296
44 | CTATTACC | -0.0809
45 | ACTAATCT | 0.128
46 | AACGATAC | 0.0238
47 | TAGATCCA | -0.00386
48 | CAATCCCA | -0.0745
49 | ACGTATTG | 0.0396
50 | GAGCCGGA | -0.178

Row | Sequence | PBM E-score
51 | CAATCTGC | -0.0434
52 | GTTGCTTA | 0.338
53 | GATATATC | 0.1
54 | CGGAGCTC | -0.269
55 | ATTTCCCC | 0.0813
56 | AATACTAT | 0.214
57 | GCAGCAAC | -0.0419
58 | CTTTTGTA | 0.205
59 | GAATGATC | -0.046
60 | AATCTCCG | 0.0667
61 | GTAGACCA | -0.101
62 | AACATAAA | 0.0668
63 | ACTTAATA | 0.26
64 | CAGGGCGC | -0.0291
65 | CAACGCCA | -0.074
66 | GCGCGGCC | -0.0214
67 | GGCTTTTA | -0.223
68 | CTGCTGTC | -0.0623
69 | CTGATCGA | -0.179
70 | CCGAGGAG | -0.213
71 | AATAGTAC | 0.05
72 | GCGCGAGC | -0.0452
73 | AATCCCGA | 0.26
74 | CAGATTCC | -0.0124
75 | TTATTAAA | 0.278

Row | Sequence | PBM E-score
76 | TAAGGCAA | 0.0779
77 | ACAGTAGG | -0.00703
78 | AAACATGG | 0.0681
79 | CCCTATGA | -0.066
80 | GAGTAATA | 0.26
81 | CTTAAACC | -0.192
82 | CTGGACGA | -0.129
83 | ACCAAGCC | -0.172
84 | CAATTATC | 0.277
85 | GCTGATTA | 0.279
86 | CTTATCAC | 0.0488
87 | GCGACCGA | 0.0144
88 | GTATTAAC | 0.00428
89 | GCTGTTCC | -0.0338
90 | ATTAATTA | 0.259
91 | ATGACATC | 0.248
92 | AATAATAT | 0.356
93 | ATATTCCG | 0.179
94 | AGGGCCAA | -0.313
95 | CCGCTTAG | -0.0568
96 | AATATAGT | 0.315
97 | CTGTATTA | 0.133
98 | ACGGCAAA | 0.0612
99 | ATATAAAG | 0.137
100 | GGAGGATA | -0.0068

Row | Sequence | PBM E-score
101 | GCTTACAC | 0.391
102 | CGAGTAGA | -0.139
103 | CTGGGAAG | -0.0869
104 | ACGTTGGC | -0.143
105 | ATACATAG | 0.159
106 | CCGATTAA | 0.117
107 | TATAAGCA | 0.256
108 | CTTATTGA | 0.125
109 | CTATGATA | 0.116
110 | ATTGATTG | 0.186
111 | CATAGTAA | 0.279
112 | ATATTAAC | 0.28
113 | ATGTATTG | 0.304
114 | CATCCCAA | 0.0478
115 | CGGGTAGC | -0.214
116 | AACATACG | 0.171
117 | ATTATATG | 0.249
118 | CCACAGAC | -0.0305
119 | ACTTTTAG | -0.0275
120 | CGTAGAGC | -0.0105
121 | AGACATAT | 0.0819
122 | CCCCCCCA | -0.464
123 | ATTTGTAG | 0.136
124 | ATTATCCA | 0.122
125 | GCTCTTAC | 0.021

Row | Sequence | PBM E-score
126 | AAGGTTAA | 0.0178
127 | CTAATACC | 0.104
128 | CCATCATC | 0.0863
129 | CTGACCGC | -0.068
130 | AAGCACAT | 0.206
131 | GGGTTGAA | -0.0789
132 | TCACCTAA | 0.142
133 | AAGATATA | 0.152
134 | CTCGCTGA | -0.0383
135 | CCCGATAA | -0.0584
136 | GCACTTTA | -0.0367
137 | ATTAACAG | 0.0268
138 | GATGGTAA | -0.0229
139 | AATAAGCG | 0.109
140 | CGACTTGA | -0.0696
141 | GTATTGTA | 0.274
142 | GGTAAGCA | 0.318
143 | ATGCTTTC | 0.155
144 | CAATGAAA | 0.0978
145 | AACGATAT | 0.285
146 | ACGTTTCG | -0.0249
147 | ATCATATA | 0.269
148 | ATCAGTGG | 0.0229
149 | TATCAACA | 0.108
150 | ACAATAAA | 0.162

Row | Sequence | PBM E-score
151 | AAATGATA | 0.279
152 | CTGATAAC | -0.054
153 | ACAATAAC | 0.143
154 | GCTATCCC | -0.129
155 | AATTATCT | 0.331
156 | GAGAAGAC | -0.0329
157 | AAACATAC | 0.0238
158 | CTAATCCA | 0.219
159 | ATGGCAAT | 0.113
160 | AGATGATG | 0.27
161 | CGTAGTCA | -0.015
162 | ATATATAT | 0.146
163 | AGTAGATC | -0.0135
164 | GAATATTC | 0.265
165 | TACTGAAA | 0.267
166 | ACATGTAG | 0.278
167 | ATACGTAG | 0.116
168 | AGTACATC | 0.0156
169 | GAAATCAC | 0.149
170 | CGCACGGC | 0.001
171 | AATCATAG | 0.291
172 | GCCAATTA | 0.155
